Compounds with a hit are over-represented: about 1.6% of the library has one in this group of screens.
KCNQ2 enhance – potentiators of rat KCNQ2 potassium channel; AID 2239, 2010; Potassium voltage-gated channel subfamily KQT member 2 (Rattus norvegicus), O88943; B-score at 10 µM; actives 0.54% (n = 310,000); CHO-K1 KCNQ2, FluxOR thallium flux fluorescence; active compounds read high;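 active = fluorescence ratio B-score at least 3 SD of library B-scores, with initial fluorescence B-score within 3 of them, cut at about 5.3 in these data; same plate scores as AID 2156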;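 also: B-score of peak minus minimum over baseline fluorescence ratio after K+ and Tl+ stimulus; positive B-score means potentiation of KCNQ2 with more thallium influx and brighter signal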
KCNQ2 inh – rat KCNQ2 potassium channel inhibitors, primary screen, cell-based, CHO-K1, FluxOR thallium flux, B-score; Potassium voltage-gated channel subfamily KQT member 2 (Rattus norvegicus), O88943; 20 min; active compounds read low; B-score at 10 µM; actives 1.1% (n = 310,000);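 active = fluorescence ratio B-score at most minus 3 library SDs, with starting brightness B-score within 2 library SDs, cut at about -5.5 in these data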
Kir21 conf inh – mouse Kir2.1 channel blockers, retest, confirmation, cell-based, FluxOR thallium flux, duplicate; shares compounds with KCNQ2 enhance; Kir2.1-expressing cells, FluxOR thallium flux fluorescence; active compounds read low; Tl flux remaining, % of negative control (active compounds read low), % at 10 µM; actives 41% (n = 2,300); AID 2032, 2009;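 active = Primary-screen hit whose thallium flux fell at least 3 control SD below untreated wells in both duplicates, with normal baseline fluorescence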;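 also: 0% = blank wells without stimulus and 100% = stimulated no-compound controls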
HEK293 Tl flux – alters thallium flux in parental HEK293 cells, Kir2.1 counter-screen; AID 2105; FluxOR thallium flux fluorescence; 0% = unstimulated blank wells; actives 19% (n = 2,300); shares compounds with KCNQ2 enhance; FluxOR signal as % of negative control (100 = no effect), % at 10 µM;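 active = dye signal at least 3 control SD above or below untreated wells in both duplicates, raw fluorescence within 3, either direction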;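 also: percent is based on the flux ratio of peak minus minimum fluorescence over baseline F0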
CHO-K1 Tl ctr – nonspecific thallium flux increase in parental CHO-K1, confirmation, counter-screen for KCNQ2 potentiator project, cell-based, FluxOR thallium flux, duplicate; activity increase over 3SD of controls, % at 10 µM; parental CHO-K1 cells, FluxOR thallium flux fluorescence; zero = vehicle mean+3SD, 100% = vehicle-minus-blank window; shares compounds with KCNQ2 enhance; actives 43% (n = 1,200);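 active = signal rise of at least 3 SD above the untreated control mean, in both duplicate wells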;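 also: counter screen of KCNQ2 potentiator hits so any rise reflects channel-independent effects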
KCNQ1 sel pot – human KCNQ1 channel potentiation off-target, confirmation, selectivity assay for KCNQ2 potentiator project, cell-based, CHO, FluxOR thallium flux. actives 28% (n = 1,200). shares compounds with KCNQ2 enhance. activation over 3SD threshold, % at 10 µM. CHO KCNQ1 stable, FluxOR thallium flux fluorescence; beyond 3SD, as % of vehicle-control signal;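 active = fluorescence ratio rise of at least 3 SD of vehicle wells above their mean, in both replicate wells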;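 also: 0% = vehicle mean plus 3 SD and 100% = vehicle minus unstimulated blank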
KCNQ2 pot confirm – rat KCNQ2 channel potentiators, confirmation, cell-based, CHO, FluxOR thallium flux, duplicate; shares compounds with KCNQ2 enhance; CHO-KCNQ2 cells, FluxOR thallium flux fluorescence; potentiation, less the hit threshold, % at 10 µM; actives 68% (n = 1,200); AID 2287, 2010;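 active = fluorescence ratio rising 3 SD or more over the vehicle control mean in both replicates, plus primary screen hit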;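 also: peak minus minimum thallium fluorescence divided by baseline after K/Tl stimulus; 0% = vehicle mean plus 3 SD and 100% = vehicle minus unstimulated blank difference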
Kir2-1 sel – mouse Kir2.1 channel activation off-target, confirmation, selectivity assay for KCNQ2 potentiator project, cell-based, HEK293, FluxOR thallium flux; shares compounds with KCNQ2 enhance; HEK293 Kir2.1, FluxOR thallium flux fluorescence; activity over 3SD threshold, % at 10 µM; actives 2% (n = 1,200);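 active = fluorescence ratio rise of at least 3 SD above the vehicle-control mean, seen in both replicates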;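 also: 0% = vehicle mean plus 3 SD and 100% = vehicle minus no-stimulus blank window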
KCNQ2 W236L pot – potentiators of retigabine-insensitive KCNQ2 W236L, mechanism study for KCNQ2 potentiator project, cell-based, rat KCNQ2 W236L, CHO, automated patch clamp; current increase over 3SD of negative controls (%), active compounds read high, % at 25 µM; actives 10% (n = 940); AID 2558, 2010; automated patch clamp current; shares compounds with KCNQ2 enhance;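 active = current increase at least 3 SD of the untreated controls above them in both duplicate recordings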
Target sequence (O88943 whole entry W236L, looked up): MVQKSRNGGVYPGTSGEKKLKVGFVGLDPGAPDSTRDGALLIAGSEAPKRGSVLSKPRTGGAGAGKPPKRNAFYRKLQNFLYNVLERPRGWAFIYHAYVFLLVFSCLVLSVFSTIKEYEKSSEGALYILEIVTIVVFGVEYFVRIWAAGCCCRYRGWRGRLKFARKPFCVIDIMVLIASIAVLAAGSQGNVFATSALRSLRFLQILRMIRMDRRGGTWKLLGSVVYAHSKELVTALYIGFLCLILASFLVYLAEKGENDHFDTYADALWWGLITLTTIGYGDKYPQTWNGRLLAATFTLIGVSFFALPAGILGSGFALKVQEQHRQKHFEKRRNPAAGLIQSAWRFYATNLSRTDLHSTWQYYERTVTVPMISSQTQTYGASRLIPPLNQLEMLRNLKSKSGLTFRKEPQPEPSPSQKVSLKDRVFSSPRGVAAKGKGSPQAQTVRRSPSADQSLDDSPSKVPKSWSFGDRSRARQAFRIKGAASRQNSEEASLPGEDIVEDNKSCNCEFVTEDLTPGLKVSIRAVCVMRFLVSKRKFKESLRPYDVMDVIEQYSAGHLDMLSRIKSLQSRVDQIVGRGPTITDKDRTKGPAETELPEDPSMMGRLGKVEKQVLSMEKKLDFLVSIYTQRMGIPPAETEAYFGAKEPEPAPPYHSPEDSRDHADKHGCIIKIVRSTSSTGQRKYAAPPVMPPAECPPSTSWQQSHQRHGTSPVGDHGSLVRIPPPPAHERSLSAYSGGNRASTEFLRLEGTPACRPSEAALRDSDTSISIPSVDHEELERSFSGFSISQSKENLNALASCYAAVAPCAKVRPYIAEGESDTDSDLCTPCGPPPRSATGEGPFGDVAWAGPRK
* marks the source's active call; other numbers are inactive results; i = inactive; · = no result given.

SMILES	KCNQ2 enhance	KCNQ2 inh	Kir21 conf inh	HEK293 Tl flux	others
COc1ccc(NC(=O)Cc2nnc(SCC(=O)NC3CCCCC3C)n2C)cc1 (stereo unspecified)	·	i	·	·
Cc1ccc(S(=O)(=O)NCc2c(-c3ccccc3)noc2C)cc1	·	i	·	·
CCC(C)c1ccc(OCC(=O)Nc2ccc(CN3CCOCC3)cc2)cc1 (stereo unspecified)	1	i	·	·
CN1CCN(c2ccc(Nc3ccnc4cc(Cl)ccc34)cc2)CC1	·	i	58%*	i
CCn1cc(CCC(=O)NC(C)c2ccccc2)c2ccccc21 (stereo unspecified)	0.65	i	i	i
CC(CCc1ccccc1)NC(=O)COC(=O)c1ccc(NC(=O)CC#N)cc1 (stereo unspecified)	2.3	i	·	·
CCO[C@H]1OC(C(=O)N2CCOCC2)=C[C@@H](c2coc3ccccc3c2=O)[C@@H]1CCCO	·	i	·	·
Nc1nc(-c2cccnc2)nc2sc3c(c12)CCCC3	3.5	i	·	·
Cn1c(=O)n(C)c2cc(N3CCOCC3)c(NC(=O)c3cccc(Cl)c3)cc21	2.5	i	·	·
CCCCN(CCCC)C(=S)N/N=C/c1c(C)[nH]n(-c2ccccc2)c1=O	6.7*	i	i	i	CHO-K1 Tl ctr=0.0*;KCNQ1 sel pot=-27;KCNQ2 pot confirm=-30;Kir2-1 sel=-24
O=C(NCc1ccccc1)c1ccc(-c2ccccc2F)o1	·	i	·	·
COc1ccc(N/C=C(\C=C\C#N)S(=O)(=O)c2ccccc2)cc1	·	i	·	·
CCOC(=O)c1sc(N=NC2=C(O)CC(C)(C)CC2=O)c(C(=O)OCC)c1C	·	i	·	·
NC(=O)c1ccc(CN2CCc3ccccc3C2)cc1	·	i	·	·
Cc1cccc(C(C)C)c1NC(=O)C(C)OC(=O)Cn1cnc2c1c(=O)n(C)c(=O)n2C (stereo unspecified)	0.33	i	·	·
Cc1ccc(S(=O)(=O)NC(C)c2ccccc2)cc1[N+](=O)[O-] (stereo unspecified)	0.61	i	46%*	i
CC(NCCC(c1ccccc1)c1ccccc1)c1ccccc1 (stereo unspecified)	0.97	i	44%*	i
Cc1cc(C)nc(/N=C(\NC(=O)C(C)(C)C)Nc2ccccc2)n1	1.3	i	·	·
Cc1ccc(S(=O)(=O)N(C)C)cc1NC(=O)COC(=O)COc1ccc2c(c1)CCC2	0.69	i	·	·
O=C(COc1ccccc1CNCc1ccccc1)Nc1ccccc1	·	i	35%*	i
COc1ccc(C(=O)OC(COc2ccccc2)Cn2ccnc2)cc1 (stereo unspecified)	·	i	54%*	i
CCN1C(=O)[C@H]2[C@@H](c3ccc(C)cc3)N3C(=O)N(c4ccc(OC)cc4)C(=O)[C@@]3(C)[C@H]2C1=O	0.03	i	·	·
C=CCc1c(OC)ccc2c1c(S(=O)(=O)c1ccc(C)cc1)cn2COC	·	i	·	·
CCOc1cc(CNCCO)cc(Br)c1OCc1ccc(Cl)cc1Cl	-13	-13*	21%*	i
CN(C)C(CNC(=O)CCc1c[nH]c2ccccc12)c1ccccc1 (stereo unspecified)	·	i	·	·
SMILES	KCNQ2 enhance	KCNQ2 inh	Kir21 conf inh	HEK293 Tl flux	others
O=C(NCc1nc2ccccc2[nH]1)C1=C[C@H](c2ccc(C(F)(F)F)cc2)C[C@H](OCCCCO)O1	·	i	·	·
O=C(COc1ccc(Br)cc1Cl)NC1CCN(Cc2ccccc2)CC1	·	i	21%*	i
Cc1cccc(Nc2nc(N)nc(CN3CCN(c4ccc(F)cc4)CC3)n2)c1	6.9*	i	i	i	CHO-K1 Tl ctr=44*;KCNQ1 sel pot=-7;KCNQ2 pot confirm=-8;Kir2-1 sel=-40;KCNQ2 W236L pot=i
CN(C)CCCOC(=O)c1sc2ccccc2c1Cl	·	i	29%*	i
O=C(NCCCCc1ccccc1)Nc1ccc(F)cc1	2.1	i	·	·
CN1CCN(c2ccc(Cl)cc2NC(=O)c2cccc(S(=O)(=O)N(C)C)c2)CC1	·	i	·	·
Cc1ccc(C2(C)NC(=O)N(CC(=O)NNC(=O)c3cc(C)oc3C)C2=O)cc1 (stereo unspecified)	0.11	i	·	·
O=C(CSc1ncnc2c1cnn2-c1cccc(Cl)c1)NCC1CCCO1 (stereo unspecified)	0.15	i	·	·
Cn1c(C(=O)N(Cc2ccccc2)Cc2cccs2)cc2sccc21	·	i	·	·
O=C(Nc1ccccc1C(=O)N1CCCCC1)c1cccs1	0.94	i	·	·
CCOc1cc(CNC2CCCC2)cc(Cl)c1OCc1ccccc1	·	i	34%*	134%*
COc1ccc(S(=O)(=O)Nc2ccccc2OC)cc1C	1.6	i	·	·
COc1ccc(C(=O)Nc2ccccc2C(=O)NCc2cccnc2)cc1	·	i	·	·
CN(Cc1ccccc1)C(=O)CCn1c(=O)oc2ccccc21	1	i	·	·
COC(=O)c1ccc(NC(=O)CSc2nncn2-c2ccccn2)cc1	·	i	·	·
O=C(O)C1(S(=O)(=O)c2ccc(Cl)cc2)CCC1	·	i	·	·
CCCOc1ccc(C(=O)Nc2ccc(N3CCN(C(=O)c4ccco4)CC3)cc2)cc1	0.17	i	·	·
O=C1CSC(c2ccccc2F)N1c1cc(Cl)ccc1O (stereo unspecified)	1	i	i	i

Screening results deposited in PubChem by Johns Hopkins Ion Channel Center.
